PubChem BioAssay AID1347417 (National Center for Advancing Translational Sciences (NCATS), 2020)
Out of some 120,000 compounds screened, about 5,300 (4.4%) were called active. About 22% were inconclusive and are not listed. The sample holds actives, similar compounds and a random draw of the others, so the mix is not that of the screen. The call rests on the fitted dose curve; in most records, active means well fitted inhibition curve with a large enough effect; inconclusive means small, poorly fitted or top-dose-only effect; inactive means no such curve, though single readings can be large or run the other way.

assay: qHTS Primary assay for Inhibitors of Plasmodium falciparum Dd2 growth in vitro; further: nearly all actives have a fitted effect of over 65% in size;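 on activity, negative = inhibition: plate controls were DMSO vehicle for no effect and reference drug for full effect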; conditions: P. falciparum Dd2 growth, SYBR Green, 72 h; series mostly up to 28.9 µM; activity, negative = inhibition: at the top concentration
Description: Malaria, a parasitic disease spread to humans through the bite of a Plasmodium infected Anopheles mosquito, continues to be a global health burden affecting millions of people, with an estimated 228 million cases and 405,000 deaths in 2018. Concerns about safety and limitations of current antimalarial treatments strongly emphasize the need to develop new therapeutic options. The scarce number of chemotypes and validated drug targets with efficacy against the liver stage, have hindered development of new antimalarials. To address this, a chemoprophylactic drug discovery effort was conducted through a combined phenotypic high-throughput asexual blood stage and liver stage screen, providing a robust foundation to identify liver-stage active lead chemotypes. Compounds were initially screened against Plasmodium falciparum Dd2 strain parasites using a in vitro SYBRGreen-1 based 72 hr proliferation assay to identify novel chemotypes to advance to liver stage assays. NIH/NCATS Early Translation Branch Assay Submitter (PI): Anton Simeonov Ph.D.
Malaria-vivax Assay Protocol: PROTOCOL TABLE (as described by Inglese et al., 2007) SEQUENCE No. (e.g., 1, 2, 3, etc.); […] (e.g., Cells, Incubation, Reagent, etc.); VALUE; DESCRIPTION SEQUENCE, Parameter, Description 1; Reagent; 3 uL complete malaria growth medium, 1536 TC treated Black clear bottom plate 2; Controls; 23 nL positive control artesunate (300 nM final) to column 1; Neutral control DMSO to columns 2-4 3; Compound; 23 nL of compounds in dose response concentration (29 uM to 0.5 nM final) 4; Reagent; 5 uL malaria infected red blood cells (2.5% hematocrit final, 0.3% parasitemia 5; Time; 72 hours at 37C (5% O2, 5% CO2, 90% N2; 95% Rh) 6; Reagent; 2 uL lysis buffer/SYBRGreen-1, 25 sec shake immediately following dispense 7; Time; ~16 hours at 37C (5% O2, 5% CO2, 90% N2; 95% Rh) 8; Detector; EnVision (PerkinElmer) bottom read at 485/14nm excitation and 535/25 nm emission NOTES (numbers refer to sequence above): 1; Complete Malaria Growth Media: 1X RPMI-1640 w/L-glutamine, 5.5g/L Albumax II, 367 uM Hypoxanthine, 25 mM HEPES, 0.25% Sodium Bicarbonate, 35 uM Gentamicin sulfate 2; Controls were added using the Kalypsis Pintool (Wako USA) equipped with 1536 pinhead 3; Compounds were added in a 7-point, titration with a high final concentration of 29 uM by Pintool from seven inter-plate titrations of library plates and two DMSO control plates at the beginning and end (see Yasgar et al., 2008). 4; Red blood cells infected with Plasmodium falciparum Dd2 parasites were used. 6; Lysis buffer: 20 mM Tris-HCl, 10 mM EDTA, 0.16% Saponin, 1.6% Triton-X, 10X SYBR Green. REFERENCE: Inglese J, Shamu CE, Guy RK. 2007. Reporting data from high-throughput screening of small-molecule libraries. Nat Chem Biol. doi:10.1038/nchembio0807-438 Yasgar A, Shinn P, Jadhav A, Auld D, Michael S, Zheng W, Austin CP, Inglese J, Simeonov A. 2008. Compound Management for Quantitative High-Throughput Screening. J Lab Autom 13:79-89. doi:10.1016/j.jala.2007.12.004
Potency means the concentration at half of the fitted maximal effect.

Structure (SMILES)	outcome	activity, negative = inhibition	Potency
CN(CCCn1cccn1)C(=O)C1CCN(C(=O)C2CCCC2)CC1		-0.759% (inactive)	
COCCC(=O)NCCC1CCN(C(=O)Nc2ccccc2F)CC1		1.23% (inactive)	
CCn1cc(C(=O)N2CCN(c3cc(Cl)ccc3C)CC2)c(=O)c2cc(S(=O)(=O)N3CCCC3)ccc21		1.19% (inactive)	
CC(=O)N1CC2(CCN(C(=O)CCC(=O)O)CC2)Cc2ccccc21		-0.797% (inactive)	
COc1ccccc1N1CCN(CCCNC(=O)c2cnn(-c3ccccc3Cl)c2C2CCN(C(=O)OC(C)(C)C)CC2)CC1			1.41 µM (active)
CC[C@@]1(C(=O)O)C[C@H](C(=O)NCCCO)[C@H](c2ccc(OC)cc2)N1C		-0.459% (inactive)	
CCn1cc(CN2CCC(N3CC(OCC4CC4)C34CCCCC4)CC2)cn1 (stereo unspecified)			1.41 µM (active)
Cc1ccccc1CNC(=O)C1CCCN(C(=O)c2ccccc2)CCC(=O)NCC1 (stereo unspecified)		0.165% (inactive)	
CN(C)C[C@@H]1CN(C(=O)c2ccc3c(c2)OCC(=O)N3)C[C@@H]1CO		-2.97% (inactive)	
COc1ccccc1-c1cc(C(F)(F)F)nc(S(=O)(=O)CCCC(=O)Nc2ccc(F)cc2F)n1			8.91 µM (active)
CCOc1ccc2c(n1)CCN(C(=O)Nc1ccc(OC)cc1C)C2		-3.34% (inactive)	
CN(Cc1nc2ccsc2c(=O)[nH]1)C(=O)C1NCCc2[nH]cnc21 (stereo unspecified)		-11.4% (inactive)	
O=C(NCc1ccccc1)[C@@H]1C[C@@H](c2ccc(F)cc2)N([S+](=O)([O-])c2cccnc2)C1	inactive [at 44.1 µM]		
COc1ccccc1CN1CCC(CNC(=O)c2cnn(-c3ccccc3Cl)c2C2CCN(C(=O)OC(C)(C)C)CC2)CC1			2.51 µM (active)
O=C(c1ccccc1-n1cccn1)N1CCc2c(nc[nH]c2=O)C1		-3.13% (inactive)	
O=C(CCC1CCCN(S(=O)(=O)c2ccc(F)cc2)C1)NC1CCS(=O)(=O)C1 (stereo unspecified)		1.2% (inactive)	
CNC(=O)[C@@H]1CN(C(=O)C2CC=CCC2)C[C@H]1c1nc(C)no1 (stereo partly specified)		-11.6% (inactive)	
CCOc1cccc2cc(-c3cn4c(n3)sc3cc(C)ccc34)c(=O)oc12	inactive		
CCc1noc([C@@H]2CC(F)(F)CN2C(=O)c2cocn2)n1		20.3% (inactive)	

Structure (SMILES)	outcome	activity, negative = inhibition	Potency
CN1CC2(CCN(C(=O)c3n[nH]c(=O)c4ccccc34)CC2)CC1C(=O)N1CCOCC1 (stereo unspecified)	inactive		
COc1cccc(CC(=O)N2CCC(N3C(=O)CCC3C(=O)NCc3ccccc3)CC2)c1 (stereo unspecified)	inactive		
COc1ccc(-c2nc(Cn3c(=O)cc(C)c4c(C)nn(-c5ccccc5)c43)c(C)o2)c(OC)c1		25.9% (inactive)	
C[S+](=O)([O-])N1Cc2ccccc2CC2(CCN(Cc3cccnc3)CC2)C1		-18.3% (inactive)	
O=C(CCCc1ccccc1)N1CCCC(c2nc(C3CCOCC3)no2)C1 (stereo unspecified)		-17.4% (inactive)	
Cn1nc2c(c1NC(=O)Cn1nc3c(cc1=O)CCCC3)CSC2	inactive		
O=C(NC1CCCC1)N1CCC(Oc2ccc(-c3noc(C4CC4)n3)cc2)C1 (stereo unspecified)		5.78% [at 5.79 µM] (inactive)	
CCn1ncnc1C(C)NC1CCC2(CCNCC2)CC1 (stereo unspecified)		29.3% (inactive)	
COc1ccc(NC(=O)CSc2nccn2C2CCCC2)cc1OC		98.7% (inactive)	
COc1ccc(NC(=O)c2ccc3c(c2)N(S(C)(=O)=O)CC3)cc1OC		-0.286% (inactive)	
COc1ccc(-c2noc(CC3CCN(C(=O)Cc4ccc(OC)c(OC)c4)CC3)n2)cc1			11.2 µM (active)
CC(C)CCN1CCC2(C1)C(=NC1CCCCC1)NC(=O)N2c1cc(F)cc(F)c1 (stereo unspecified)			8.91 µM (active)
CCC(C)NC(=O)CN1CN(c2ccccc2)C2(CCN(C(=O)c3ccccc3OC)CC2)C1=O (stereo unspecified)	inactive		
CN1C(=O)c2[nH]nc(-c3ccc(F)cc3)c2C1c1ccccn1 (stereo unspecified)	inactive		
NC(=O)c1ccc(OC2CCN(C(=O)CCc3ccccc3)C2)nc1 (stereo unspecified)	inactive		
CC(C)C(=O)N1CCC(OC2CCN(Cc3ccccc3)CC2)CC1		-28.6% (inactive)	
Cc1noc(-c2cccn3c(CNC(=O)CCc4ccccc4)nnc23)n1		-21% (inactive)	
CC#CCn1cc2c3c(cccc31)[C@H](CC(C)C)N[C@H](C(=O)NCc1ccccc1OC)C2		-14.8% (inactive)	
COc1ccc(Nc2cc3c(nc2-c2ccccc2)nc(C(=O)NCCN(C)C)n3C)cn1		-23.9% (inactive)	

Structure (SMILES)	outcome	activity, negative = inhibition	Potency
CCCN1CCc2nc(N3CCN(C)CC3)ncc2C1		36.4% [at 5.79 µM] (inactive)	
Cc1cc(C)cc(NC(c2nnc(-c3cccc(F)c3)o2)c2ccc(F)cc2Cl)c1 (stereo unspecified)			3.55 µM (active)
CCCNC(=O)c1ccc2c(c1)ncn2-c1ccc(C)cc1C			11.2 µM (active)
COc1cc2nc(SCC(=O)Nc3ccccc3F)n3nc(-c4ccccc4)nc3c2cc1OC		-5.43% (inactive)	
CC(C)(C)C(=O)Cn1ccn2nc3c(c2c1=O)CCCC3		-23.6% (inactive)	
N#Cc1ccccc1NC(=O)c1cc2n(n1)CC(c1ccc(Br)cc1)OC2 (stereo unspecified)		-17% (inactive)	
COc1ccc(Cl)cc1NC(=O)CSc1nc(=O)[nH]c2c1CCCC2	inactive		
Cc1ccc(NC(=O)N2CC3CC(C2)[C@H]2CCCC(=O)N2C3)cc1F (stereo partly specified)		-17.8% (inactive)	
Cc1ccc([C@@H]2CN(Cc3ncc[nH]3)[C@@H]3C4CCN(CC4)[C@@H]32)cc1		-2.87% (inactive)	
O=C(C[C@@H]1CCNC[C@@H]1Cc1cc(COc2ccccc2)on1)NCc1ccco1	inactive [at 44.1 µM]		
CC(C)CN1CCOC[C@H](Oc2ccc(S(C)(=O)=O)cc2)C1		-22.7% [at 44.1 µM] (inactive)	
Cc1cc(C)n(-c2cccc(CN(C)Cc3nc(-c4ccccn4)no3)c2)n1	inactive		
COc1ccccc1Nc1cnc2ccc(-c3ccc(OC)c(OC)c3)nn12			1.12 µM (active)
COc1cccc(-n2c(=O)c3c(C)c(C(=O)N(C)C)sc3n(CC(=O)NCCc3ccc(OC)c(OC)c3)c2=O)c1		-23.1% (inactive)	
Cc1cccc(C(=O)N2CCC(CC(=O)NCc3ccccc3)C2)c1 (stereo unspecified)		23.5% (inactive)	
O=C(Cn1ccn2nc(-c3ccccc3)c(CO)c2c1=O)Nc1ccc2c(c1)CCC2	inactive		
CC(=O)NCC(=O)N1Cc2ccccc2CC2(CCCN2Cc2cccnc2)C1 (stereo unspecified)		21.7% (inactive)	
c1cncc(-c2cnc([C@@H]3COCCN3Cc3cnc4ccccc4c3)[nH]2)c1		-25.9% [at 44.1 µM] (inactive)	
